Measurements: PubChem BioAssay
Active and inactive are the calls of the source.

Tests used:
[1] = E. coli DRC41 culture turbidity changes, primary screen, E. coli filamentation inducer project, strain DRC41, OD650, 48 h (AID 1152);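 further: E. coli MC1000 strain DRC41 lacking acrAB efflux pump and sulA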; conditions: E. coli DRC41 (acrAB sulA), higher = more signal, called active from +8 up or from −8 down
[2] = small-molecule binders of probe aLefty1, primary screen, biochemical, small-molecule microarray, 635/667 nm fluorescence (AID 1153); conditions: higher = more signal;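 further: score merges spot fluorescence with signal-to-noise ratio from the scanned slide images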
[3] = PSAC antagonists in infected red cells, primary screen, cell-based, P. falciparum Indochina, OD700, 1 h (AID 1154); conditions: P. falciparum Indochina infected RBC osmotic lysis, higher = more signal, called active from +8 up or from −8 down
[4] = PSAC antagonists in infected red cells, primary screen, cell-based, P. falciparum Indochina, OD700, 2 h (AID 1155);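 further: lysis reports solute entry through the parasite surface anion channel PSAC; channel blockers reduce lysis of infected cells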; conditions: P. falciparum Indochina infected erythrocytes, osmotic lysis OD700; higher = more signal, called active from +8 up or from −8 down
[5] = osmotic lysis modulators in infected erythrocytes, primary screen, PSAC antagonist project, cell-based, P. falciparum Indochina, OD700, 3 h (AID 1156); conditions: higher = more signal, called active from +8 up or from −8 down
[6] = PSAC antagonists in infected red cells, primary screen, cell-based, P. falciparum Indochina, OD700, 18 h (AID 1157); conditions: P. falciparum Indochina infected erythrocytes, osmotic lysis OD700, 18 h; higher = more signal, called active from +8 up or from −8 down
[7] = modulators of S6 phosphorylation in cells, primary screen, cell-based, A549, cytoblot, luminescence, serum-stimulated (AID 1158); conditions: A549 phospho-S6 cytoblot, 5 h, higher = more signal;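 further: serum-stimulated A549 lung adenocarcinoma cells; signal is phosphorylated S6 detected by cytoblot immunostaining with HRP secondary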
[8] = target: NADPH oxidase 2 (Homo sapiens) (UniProt P04839); assay: NOX2-dependent H2O2 signal modulators, primary screen, NOX inhibitor project, cell-based, HEK293-NOX2, PMA-stimulated, Amplex Red fluorescence (AID 1159); conditions: 45 min, higher = more signal, called active from +8 up or from −8 down; further: test concentration not given here
[9] = target: NADPH oxidase 4 (Homo sapiens) (UniProt Q9NPH5); assay: NOX4-dependent H2O2 signal modulators, primary screen, NOX inhibitor project, cell-based, HEK293-NOX4, tetracycline-induced, Amplex Red fluorescence (AID 1160); conditions: 45 min, higher = more signal, called active from +8 up or from −8 down
[10] = target: NADPH oxidase 5 (Homo sapiens) (UniProt Q96PH1); assay: NOX5-dependent H2O2 signal modulators, primary screen, NOX inhibitor project, cell-based, HEK293-NOX5, Amplex Red fluorescence (AID 1161); conditions: HEK293-NOX5, ionomycin, 45 min, higher = more signal
[11] = A549 cell viability effects, profiling panel, calcein-AM fluorescence, 48 h, basal (AID 1162); conditions: higher = more signal; further: test concentration not given here
[12] = adipocyte viability effects, profiling panel, cell-based, 3T3-L1 adipocytes, calcein-AM fluorescence, 48 h, basal (AID 1163); conditions: 3T3-L1 adipocytes viability, higher = more signal; further: test concentration not given here
[13] = HepG2 cell viability effects, profiling panel, calcein-AM fluorescence, 48 h, basal (AID 1164); conditions: higher = more signal; further: test concentration not given here
[14] = MM1S cell viability effects, profiling panel, calcein-AM fluorescence, 48 h, basal (AID 1165); conditions: higher = more signal;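 further: viability of MM1S multiple myeloma cells under basal unstimulated conditions; test concentration not given here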
[15] = basal RPMI8226 viability, no added stimulus, profiling panel, cell-based, calcein-AM fluorescence, 48 h, PK04 Diversity Set (AID 1166); conditions: RPMI8226 myeloma viability, higher = more signal;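 further: cells grown under basal conditions without added stimulus; test concentration not given here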
[16] = basal HepG2 mitochondrial membrane potential changes, profiling panel, cell-based, JC-1 fluorescence, 24 h, 100 nL compound (AID 1167); conditions: higher = more signal; further: test concentration not given here
[17] = basal 3T3-L1 adipocyte mitochondrial potential changes, profiling panel, cell-based, JC-1 fluorescence, 3T3-L1 adipocytes, 24 h, 100 nL compound (AID 1168); conditions: JC-1 mitochondrial fluorescence, higher = more signal, called active from +8 up or from −8 down; further: test concentration not given here
[18] = basal RPMI8226 mitochondrial membrane potential changes, profiling panel, cell-based, JC-1 fluorescence, 24 h, 100 nL compound (AID 1169); conditions: RPMI8226 myeloma, JC-1 mitochondrial potential fluorescence, higher = more signal; further: test concentration not given here
[19] = basal MM1S mitochondrial membrane potential changes, profiling panel, cell-based, JC-1 fluorescence, 24 h, 100 nL compound (AID 1170); conditions: higher = more signal; further: test concentration not given here
[20] = A549 lung cancer cell viability effects, profiling panel, resazurin fluorescence, 24 h, PK04 Diversity Set (AID 1171); conditions: higher = more signal, called active from +8 up or from −8 down; further: test concentration not given here

Sequence of NADPH oxidase 2 (Homo sapiens) (P04839 whole entry, looked up): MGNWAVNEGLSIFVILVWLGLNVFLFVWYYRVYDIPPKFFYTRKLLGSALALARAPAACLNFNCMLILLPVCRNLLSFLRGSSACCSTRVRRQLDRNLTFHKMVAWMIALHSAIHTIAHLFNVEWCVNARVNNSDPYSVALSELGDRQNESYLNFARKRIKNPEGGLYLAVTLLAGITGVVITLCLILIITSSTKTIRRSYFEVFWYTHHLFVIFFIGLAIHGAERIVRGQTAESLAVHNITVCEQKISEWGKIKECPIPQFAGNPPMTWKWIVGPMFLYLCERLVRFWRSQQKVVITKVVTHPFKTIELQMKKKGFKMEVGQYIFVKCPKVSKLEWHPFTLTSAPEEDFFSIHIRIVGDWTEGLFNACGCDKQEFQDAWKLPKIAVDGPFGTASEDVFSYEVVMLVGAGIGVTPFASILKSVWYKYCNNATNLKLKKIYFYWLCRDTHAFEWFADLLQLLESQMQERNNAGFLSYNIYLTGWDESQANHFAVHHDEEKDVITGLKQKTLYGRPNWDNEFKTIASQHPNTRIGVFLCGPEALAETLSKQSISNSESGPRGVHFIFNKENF
Sequence of NADPH oxidase 4 (Homo sapiens) (Q9NPH5 whole entry, looked up): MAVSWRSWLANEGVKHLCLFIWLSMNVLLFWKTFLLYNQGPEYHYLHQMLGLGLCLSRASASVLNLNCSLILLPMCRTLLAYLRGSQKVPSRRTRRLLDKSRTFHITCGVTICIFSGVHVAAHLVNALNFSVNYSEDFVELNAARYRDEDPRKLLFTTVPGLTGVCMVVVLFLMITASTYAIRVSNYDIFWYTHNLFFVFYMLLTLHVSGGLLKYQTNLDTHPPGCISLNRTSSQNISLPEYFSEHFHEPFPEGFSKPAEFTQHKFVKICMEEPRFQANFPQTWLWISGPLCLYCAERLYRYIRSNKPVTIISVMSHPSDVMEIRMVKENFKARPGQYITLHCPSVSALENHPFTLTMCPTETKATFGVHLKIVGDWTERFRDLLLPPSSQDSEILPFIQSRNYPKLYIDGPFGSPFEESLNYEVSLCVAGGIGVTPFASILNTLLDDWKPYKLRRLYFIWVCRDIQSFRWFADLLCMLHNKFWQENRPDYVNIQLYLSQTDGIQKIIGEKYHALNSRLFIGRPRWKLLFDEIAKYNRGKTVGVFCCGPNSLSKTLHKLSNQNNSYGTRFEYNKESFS
Sequence of NADPH oxidase 5 (Homo sapiens) (Q96PH1 whole entry, looked up): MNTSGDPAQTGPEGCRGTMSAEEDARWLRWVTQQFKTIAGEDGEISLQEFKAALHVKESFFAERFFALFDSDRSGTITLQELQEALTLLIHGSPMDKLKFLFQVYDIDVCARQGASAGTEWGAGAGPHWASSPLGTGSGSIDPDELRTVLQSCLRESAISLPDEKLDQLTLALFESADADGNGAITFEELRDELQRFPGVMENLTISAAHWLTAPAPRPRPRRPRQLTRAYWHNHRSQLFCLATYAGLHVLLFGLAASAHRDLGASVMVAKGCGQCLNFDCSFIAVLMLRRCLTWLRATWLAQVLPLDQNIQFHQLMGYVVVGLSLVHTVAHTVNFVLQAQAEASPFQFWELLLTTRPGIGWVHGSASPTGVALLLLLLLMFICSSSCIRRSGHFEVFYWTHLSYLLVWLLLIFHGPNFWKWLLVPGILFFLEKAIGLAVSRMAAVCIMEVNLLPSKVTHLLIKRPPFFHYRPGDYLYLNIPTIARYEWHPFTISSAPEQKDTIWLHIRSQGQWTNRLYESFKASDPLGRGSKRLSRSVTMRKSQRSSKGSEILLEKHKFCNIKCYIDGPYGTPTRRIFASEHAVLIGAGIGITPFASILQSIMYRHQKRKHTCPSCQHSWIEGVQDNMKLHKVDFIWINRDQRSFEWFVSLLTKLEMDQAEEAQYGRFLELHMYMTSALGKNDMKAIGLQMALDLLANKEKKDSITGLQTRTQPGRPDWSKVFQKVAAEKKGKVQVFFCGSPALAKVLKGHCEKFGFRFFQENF

Row | Compound | z-score [1] | composite z-score [2] | z-score [3] | z-score [4] | z-score [5] | z-score [6] | z-score [7] | z-score [8] | z-score [9] | z-score [10] | z-score [11] | z-score [12] | z-score [13] | z-score [14] | z-score [15] | z-score [16] | z-score [17] | z-score [18] | z-score [19] | z-score [20]
1 | O=C1C2C=CC(C(O)c3cc(C(F)(F)F)cc(C(F)(F)F)c3)N(n3cnnc3)C2C(=O)N1Cc1ccccc1 (stereo not given) | -0.546 (inactive) | 0.197 | 1.56 (inactive) | 1.11 (inactive) | 1.69 (inactive) | 0.833 (inactive) | -0.241 | -0.497 (inactive) | -0.889 (inactive) | -0.379 | -0.416 | 0.649 | -0.167 | 0.0347 | -1.41 | -0.605 | -1.62 (inactive) | 0.11 | 0.914 | -0.226 (inactive)
2 | COCCOC(=O)N1C(=O)[C@@]2(c3ccccc31)[C@H](C(=O)N1CCc3cc(OC)c(OC)cc3C1)[C@H]1C(=O)O[C@H](c3ccccc3)[C@H](c3ccccc3)N1[C@@H]2c1ccc(OCCO)cc1 | 1.12 (inactive) | 0.18 | 5.69 (inactive) | 1.85 (inactive) | 0.757 (inactive) | 0.983 (inactive) | 0.0824 | 0.238 (inactive) | 0.974 (inactive) | 1.19 | 1.23 | 1.48 | 0.852 | -1.1 | 0.494 | 0.384 | 0.139 (inactive) | -0.618 | -0.483 | 0.779 (inactive)
3 | O=C1C[C@@](C(=O)NCCN2CCOCC2)(c2ccc([N+](=O)[O-])cc2)[C@@H](c2ccc(CO)cc2)N1CC12CC3CC(CC(C3)C1)C2 | -3.18 (inactive) | 0.394 | 4.51 (inactive) | 1.23 (inactive) | 1.24 (inactive) | 0.548 (inactive) | 0.101 | -4.27 (inactive) | -2.56 (inactive) | -1.06 | -2.97 | 0.0433 | -3 | -3.83 | -4.23 | -2.04 | -0.907 (inactive) | -0.893 | -0.615 | -2.06 (inactive)
4 | Cc1ccc(S[C@]2(C(=O)O)CC(=O)N(C(C)C)[C@@H]2c2ccc(CO)cc2I)cc1 | 3.35 (inactive) | 0.775 | 14.3 (active) | 1.02 (inactive) | 0.532 (inactive) | -0.263 (inactive) | 2.24 | 0.899 (inactive) | -2.47 (inactive) | 0.852 | 2.14 | 0.827 | 1.65 | -2.36 | -0.902 | 0.0957 | -0.386 (inactive) | -0.527 | -0.56 | 0.667 (inactive)
5 | COc1cccc(-c2cccc(=O)o2)c1 | 0.0997 (inactive) | 0.565 | 10.4 (active) | 1.6 (inactive) | -0.685 (inactive) | 0.611 (inactive) | -0.684 | 0.705 (inactive) | -1.15 (inactive) | -1.47 | -1.06 | -0.458 | -0.834 | 0.192 | -1.87 | -1.27 | 0.236 (inactive) | 0.812 | 0.0881 | 0.563 (inactive)
6 | C[N+](C)(C)CCCCCCNC(=O)[C@@H]1C[C@@H]2C(=O)N[C@@H](Cc3ccccc3)C(=O)N2[C@@H]1c1cccc(OCCO)c1 | 1.49 (inactive) | 0.0588 | 10.1 (active) | 1.34 (inactive) | 1.42 (inactive) | 0.349 (inactive) | 0.0757 | 1.39 (inactive) | 1.66 (inactive) | 1.05 | 0.741 | 0.0098 | 0.417 | 0.653 | 0.925 | -0.432 | 0.543 (inactive) | -0.267 | -0.544 | 0.898 (inactive)
7 | O=C(c1ccccc1)N1Cc2ccccc2C[C@@]2(COC(c3ccc(OCCCO)cc3)=N2)C1=O | -0.298 (inactive) | 0.39 | 15.2 (active) | 1.26 (inactive) | 4.66 (inactive) | 0.498 (inactive) | -0.107 | 0.137 (inactive) | -0.302 (inactive) | -0.983 | 0.603 | 0.697 | 0.81 | -0.516 | 0.0855 | 1.47 | -0.768 (inactive) | -0.676 | 0.392 | 2.08 (inactive)
8 | C=CCNC(=O)[C@H]1[C@@H]2C(=O)O[C@@H](c3ccccc3)[C@@H](c3ccccc3)N2[C@@H](c2ccccc2OCCO)[C@]12C(=O)Nc1ccc(C#CCCO)cc12 | -0.849 (inactive) | -0.133 | 9.4 (active) | 1.75 (inactive) | -0.56 (inactive) | 0.982 (inactive) | 0.0418 | 1.76 (inactive) | -0.546 (inactive) | 1.93 | 0.126 | 1.04 | -0.543 | -2.03 | -1.91 | -0.651 | -0.936 (inactive) | -0.953 | -0.31 | -0.685 (inactive)
